Results filed as inconclusive are left out. Active and inactive are the calls of the source. Calls follow the shape of the dose curve; as a rule, active = well fitted cell-killing curve with a large enough effect; inconclusive = small, poorly fitted or top-dose-only effect; inactive = flat fitted curve, though single readings scatter. Bridge positions count the residues as written; N and C are the ends. Square brackets hold non-standard residues; d marks the D form. Side chains are listed from the residue outwards. Peptide text beside a SMILES is read from it. * marks the point of attachment. Phg(4-OMe) = COc1ccc([C@H](N)C(=O)O)cc1; d(aIle) = CC[C@H](C)[C@@H](N)C(=O)O; d(aThr) = C[C@@H](O)[C@@H](N)C(=O)O; NMeF = CN[C@@H](Cc1ccccc1)C(=O)O; Isobutyryl = CC(C)C(=O)*
assay: SW1088 Cancer Cell Toxicity qHTS against the NCATS CANVASS Library (AID 1347350); conditions: SW1088 viability, CellTiter-Glo luminescence, 72 h; series mostly up to 38.3 µM; also: nearly all actives have a fitted effect of over 75% in size
Method in brief: (§1)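 In this cytotoxicity screen, 1000 cells per well rested 4 hours, then received compound (11 concentrations) for a 72-hour incubation; an ATP-dependent luminescent signal (CellTiter-Glo) was the endpoint.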
Potency is read from the fitted curve at half-maximal effect.

Structure (SMILES) | Potency
Cc1occ2c1C(=O)c1c(cc(O)c(O)c1O)C2=O | 5.95 µM (active)
CCC(=O)CCCCC[C@@H]1NC(=O)[C@H]2CCCCN2C(=O)[C@H](C(C)C)NC(=O)[C@H](Cc2cn(OC)c3ccccc23)NC1=O | 13.3 µM (active)
C/C=C(/C)c1c(Cl)c(O)c(C)c2c1Oc1c(Cl)c(O)c(Cl)c(C)c1C(=O)O2 | 18.8 µM (active)
C=C[C@@]1(C)CC[C@@H]([C@H](C)C(=O)/C=C/C(C)(C)O)O1 | inactive
C=CC(CCCCC)C1C(=O)NC(=O)C1C(=O)C1C(/C=C/C)C=CC2CC(C(=O)O)CC(C)C21 (stereo not drawn) | 9.43 µM (active)
C=C1CC[C@@H](O[C@H]2C[C@@](O)([C@H](C)NC(=O)c3[nH]c(C)c(Cl)c3Cl)[C@H](O)[C@@H](C)O2)[C@@H]2C=C[C@H](C)C(/C(O)=C3/C(=O)[C@H](C(C)C)N([C@@H]4O[C@H](C)[C@H](OC(N)=O)[C@H](OC(C)=O)[C@@H]4OC)C3=O)[C@@H]12 (stereo partly drawn) | 5.95 µM (active)
CC[C@H](C)[C@H]1NC(=O)[C@@H](NC(=O)C(C)C)[C@@H](C)OC(=O)[C@H](COC(=O)CNC(C)=O)NC(=O)[C@@H]([C@@H](C)O)NC(=O)[C@H](Cc2ccccc2)N(C)C(=O)[C@H](c2ccc(OC)cc2)NC1=O (Isobutyryl-T[d(aIle)][Phg(4-OMe)][NMeF][d(aThr)]S([Gly-Ac]); ester 1-C) | inactive
C[n+]1cc2cc(C(N)=O)[nH]c3c(=N)c(Cl)c(N)c1c23 | inactive
CC(=O)Oc1cc2c(c(OC(C)=O)c1C1CCc3cc(Cl)c(Cl)n31)C(=O)n1c-2cc(Cl)c1Cl (stereo not drawn) | 4.73 µM (active)
CC(C)=CC[C@H]1C[C@@]2(CC=C(C)C)C(=O)[C@](CC=C(C)C)(C(=O)C(C(=O)c3ccccc3)=C2O)C1(C)C | 4.21 µM (active)
C[C@]12CC[C@]3(C1)[C@H](CC2=O)C[C@@H](OC(=O)c1ccccc1)[C@H]1[C@](C)(C(=O)O)CCC[C@@]13C | 1.49 µM (active)
CC(=O)O[C@H]1c2ccccc2-c2c3c(cc4c2[C@@H]1N(C(C)=O)CC4)OCO3 | 26.6 µM (active)
C=C[C@](Cl)(CBr)CCC=C(C)C | inactive
C[C@H]1C=C[C@H]2CCCC[C@@H]2[C@H]1C(=O)[C@H]1CC2=C(C(=O)O)CCN2C1=O | 16.8 µM (active)
C/C(=C\[C@H](C)C(=O)/C=C/CC1CC(=O)NC(=O)C1)[C@@H]1OC(=O)/C=C/CC/C=C/C[C@@H](O)[C@@H]1C | 16.8 µM (active)
C/C=C1/CN2C3CC1C1C=CC(=O)N4c5ccccc5[C@@]3(C[C@@H]2C2=C[C@H]3C5CC6N(CC[C@@]67c6ccccc6N(C2=O)[C@@H]37)C/C5=C/C)[C@H]14 (stereo partly drawn) | 13.3 µM (active)
Oc1ccc(C2Oc3cc(O)c4c(c3[C@@H]2c2cc(O)cc(O)c2)[C@H]2C(c3ccc(O)cc3)c3c(O)cc5c(c3[C@H]2C4c2ccc(O)cc2)[C@H](c2cc(O)cc(O)c2)C(c2ccc(O)cc2)O5)cc1 (stereo partly drawn) | inactive
COc1cc(O)c(C(=O)[C@@H]2[C@H](CC=C(C)C)C(C)=CC[C@H]2c2ccccc2)c(O)c1 | 5.95 µM (active)
C=C(C)CC[C@H](Cc1c(O)cc(O)c2c1O[C@H](c1ccc(O)cc1)CC2=O)C(=C)C | 23.7 µM (active)
COc1cc(/C=C/C(=O)OC[C@@H](Cc2ccc(O)c(OC)c2)[C@@H](COC(=O)/C=C/c2ccc(O)c(OC)c2)Cc2ccc(O)c(OC)c2)ccc1O | 8.41 µM (active)
C[C@]12CCC[C@](C)(C(=O)O)[C@@H]1CC[C@@]1(C)c3cocc3CC[C@H]21 | inactive
COc1cc2c(c(O)c1O)C(=O)c1c(coc1C)C2=O | 9.43 µM (active)
CO[C@H]1[C@@H](OC(=O)/C(C)=C\[C@@H]2O[C@@H]2[C@H]2O[C@H]2C)[C@H](O)[C@H](OCC23C[C@@H]4[C@H](C)CC[C@H]4C4(C=O)CC2C=C(C(C)C)C34C(=O)O)O[C@@H]1C (stereo partly drawn) | inactive
C/C=C/C1C=CC2CC(C)CC(C)C2C1C(=O)CC(=O)NC(CO)C/C=C/CCCCC (stereo not drawn) | 14.9 µM (active)
CC[C@H]1[C@H](C)[C@H](c2cc(OC)c(OC)cc2OC)[C@@H](C)[C@H](c2cc(OC)c(OC)cc2OC)[C@@]12C=C(OC)C(=O)C=C2OC | 18.8 µM (active)

assay: U-118MG Cancer Cell Toxicity qHTS against the NCATS CANVASS Library (AID 1347351); conditions: U-118MG viability, CellTiter-Glo luminescence, 72 h; series mostly up to 38.3 µM
Method in brief: as §1

Structure (SMILES) | Potency | outcome
C/C=C(/C)c1c(Cl)c(O)c(C)c2c1Oc1c(Cl)c(O)c(Cl)c(C)c1C(=O)O2 | inactive | 
C=CC(CCCCC)C1C(=O)NC(=O)C1C(=O)C1C(/C=C/C)C=CC2CC(C(=O)O)CC(C)C21 (stereo not drawn) | 21.1 µM (active) | 
C=C1CC[C@@H](O[C@H]2C[C@@](O)([C@H](C)NC(=O)c3[nH]c(C)c(Cl)c3Cl)[C@H](O)[C@@H](C)O2)[C@@H]2C=C[C@H](C)C(/C(O)=C3/C(=O)[C@H](C(C)C)N([C@@H]4O[C@H](C)[C@H](OC(N)=O)[C@H](OC(C)=O)[C@@H]4OC)C3=O)[C@@H]12 (stereo partly drawn) | inactive | 
COc1ccc([C@@H]2CC(=O)c3c(cc(O)c(C/C=C(\C)CCC=C(C)C)c3O)O2)cc1 |  | inactive [at 7.64 µM]
C[n+]1cc2cc(C(N)=O)[nH]c3c(=N)c(Cl)c(N)c1c23 | inactive | 
C/C1=C/[C@@H](C)[C@H](O)[C@@H](O)/C=C/CC/C=C/C(=O)O[C@@H]1[C@H](C)C(=O)CCCC1CC(=O)NC(=O)C1 | inactive | 
CC(=O)Oc1cc2c(c(OC(C)=O)c1C1CCc3cc(Cl)c(Cl)n31)C(=O)n1c-2cc(Cl)c1Cl (stereo not drawn) | 13.3 µM (active) | 
C[C@]12CC[C@]3(C1)[C@H](CC2=O)C[C@@H](OC(=O)c1ccccc1)[C@H]1[C@](C)(C(=O)O)CCC[C@@]13C | inactive | 
CC(=O)O[C@H]1c2ccccc2-c2c3c(cc4c2[C@@H]1N(C(C)=O)CC4)OCO3 | inactive | 
C=C[C@](Cl)(CBr)CCC=C(C)C | inactive | 
CC(C)=CCC[C@]12c3cc4c(cc3CC[C@@]1(C)[C@H](C)CC[C@@H]2O)[nH]c1ccccc14 | inactive | 
Oc1ccc(C2Oc3cc(O)c4c(c3[C@@H]2c2cc(O)cc(O)c2)[C@H]2C(c3ccc(O)cc3)c3c(O)cc5c(c3[C@H]2C4c2ccc(O)cc2)[C@H](c2cc(O)cc(O)c2)C(c2ccc(O)cc2)O5)cc1 (stereo partly drawn) | inactive | 
COc1cc(O)c(C(=O)[C@@H]2[C@H](CC=C(C)C)C(C)=CC[C@H]2c2ccccc2)c(O)c1 | 7.49 µM (active) | 
C=C(C)CC[C@H](Cc1c(O)cc(O)c2c1O[C@H](c1ccc(O)cc1)CC2=O)C(=C)C | inactive | 
C[C@]12CCC[C@](C)(C(=O)O)[C@@H]1CC[C@@]1(C)c3cocc3CC[C@H]21 | inactive | 
CC(C)C[C@@H]1c2c(O)c(C=O)c(O)c(C=O)c2O[C@]2(C)C=C[C@@H](C(C)C)C[C@H]12 | inactive | 
COc1cc2c(c(O)c1O)C(=O)c1c(coc1C)C2=O | 21.1 µM (active) | 
C/C=C/C1C=CC2CC(C)CC(C)C2C1C(=O)CC(=O)NC(CO)C/C=C/CCCCC (stereo not drawn) | inactive | 
